The campaign covered roughly 5,500 compounds. About 2,000 (36%) were called active. Inconclusive results (about 18%) are left out. Rule as the data show it: active = normalized growth mostly below about 0.91 (no sharp cut-off); inconclusive = no clear call, values can overlap the other calls; inactive = mostly above about 0.92. This is one part of the list.
Test: chemical genetic growth profiling, strain panel (AID 1159580);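 also: tested at 20 µM; growth read once vehicle control cultures reached saturation at 30 °C; 1 = growth at the plate median or of vehicle wells; lower values mean less growth of the strain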
Conditions: growth OD
[1] = S. cerevisiae deletion strains, locus YCL061C, strain MRC1, active compounds read low
[2] = S. cerevisiae deletion strains, locus YHR030C, strain SLT2, active compounds read low
[3] = S. cerevisiae deletion strains, locus YJL187C, strain SWE1, active compounds read low
[4] = S. cerevisiae deletion strains, locus YAL013W, strain DEP1, active compounds read low
[5] = S. cerevisiae deletion strains, locus YBR229C, strain ROT2, active compounds read low
[6] = S. cerevisiae deletion strains, locus YDL101C, strain DUN1, active compounds read low
[7] = S. cerevisiae deletion strains, locus YDR150W, strain NUM1, active compounds read low
[8] = S. cerevisiae deletion strains, locus YEL061C, strain CIN8, active compounds read low
[9] = S. cerevisiae deletion strains, locus YGR078C, strain PAC10, active compounds read low
[10] = S. cerevisiae deletion strains, locus YHR087W, strain rtc3, active compounds read low
[11] = S. cerevisiae deletion strains, locus YJR043C, strain POL32, active compounds read low
[12] = S. cerevisiae deletion strains, locus YJR075W, strain HOC1, active compounds read low
[13] = S. cerevisiae deletion strains, locus YLR039C, strain RIC1, active compounds read low
[14] = S. cerevisiae deletion strains, locus YLR058C, strain SHM2 (second series), active compounds read low
[15] = S. cerevisiae deletion strains, locus YLR085C, strain ARP6, active compounds read low
[16] = S. cerevisiae deletion strains, locus YLR262C, strain YPT6, active compounds read low
[17] = S. cerevisiae deletion strains, locus YML094W, strain GIM5, active compounds read low
[18] = S. cerevisiae deletion strains, locus YMR219W, strain ESC1, active compounds read low
[19] = S. cerevisiae deletion strains, locus YMR263W, strain SAP30, active compounds read low
[20] = S. cerevisiae deletion strains, locus YMR307W, strain GAS1, active compounds read low
[21] = S. cerevisiae deletion strains, locus YNL153C, strain GIM3, active compounds read low
[22] = S. cerevisiae deletion strains, locus YNL298W, strain CLA4 (second series), active compounds read low
[23] = S. cerevisiae deletion strains, locus YNL322C, strain KRE1, active compounds read low
[24] = S. cerevisiae deletion strains, locus YNR030W, strain Alg12, active compounds read low
[25] = S. cerevisiae deletion strains, locus YPL055C, strain LGE1, active compounds read low
[26] = S. cerevisiae deletion strains, locus YPL241C, strain CIN2, active compounds read low
[27] = S. cerevisiae deletion strains, locus YPR135W, strain CTF4, active compounds read low
[28] = S. cerevisiae strains, strain wild type, active compounds read low

Measured: normalized growth

O=C(O)CCCN1C(=O)c2cccc3cccc(c23)C1=O
inactive: S. cerevisiae deletion strains, locus YAL021C, strain ccr4, active compounds read low 0.983 | S. cerevisiae deletion strains, locus YAL026C, strain drs2, active compounds read low 1.02 | S. cerevisiae deletion strains, locus YAL030W, strain snc1, active compounds read low 1.01 | S. cerevisiae deletion strains, locus YBL061C, strain skt5, active compounds read low 1.01 | S. cerevisiae deletion strains, locus YBR009C, strain hhf1, active compounds read low 1.02 | S. cerevisiae deletion strains, locus YBR023C, strain chs3, active compounds read low 1.01 | S. cerevisiae deletion strains, locus YBR171W, strain sec66, active compounds read low 1.01 | S. cerevisiae deletion strains, locus YBR231C, strain swc5, active compounds read low 1.01 | S. cerevisiae deletion strains, locus YBR279W, strain paf1, active compounds read low 1.01 | S. cerevisiae deletion strains, locus YCL011C, strain gbp2, active compounds read low 1.02 | S. cerevisiae deletion strains, locus YCL016C, strain dcc1, active compounds read low 1.02 | [1] 1.02 | S. cerevisiae deletion strains, locus YCL069W, strain vba3, active compounds read low 1.02 | S. cerevisiae deletion strains, locus YCR088W, strain abp1, active compounds read low 1.02 | S. cerevisiae deletion strains, locus YDL005C, strain med2, active compounds read low 1 | S. cerevisiae deletion strains, locus YDL040C, strain nat1, active compounds read low 1 | S. cerevisiae deletion strains, locus YDR001C, strain nth1, active compounds read low 1.01 | S. cerevisiae deletion strains, locus YDR069C, strain doa4, active compounds read low 1.02 | S. cerevisiae deletion strains, locus YDR137W, strain rgp1, active compounds read low 1.01 | S. cerevisiae deletion strains, locus YDR159W, strain sac3, active compounds read low 1.01 | S. cerevisiae deletion strains, locus YDR195W, strain ref2 1.05 | S. cerevisiae deletion strains, locus YDR297W, strain sur2, active compounds read low 1.01 | S. cerevisiae deletion strains, locus YDR334W, strain swr1, active compounds read low 1.02 | S. cerevisiae deletion strains, locus YDR335W, strain msn5, active compounds read low 1.01 | S. cerevisiae deletion strains, locus YDR392W, strain spt3, active compounds read low 0.882 | S. cerevisiae deletion strains, locus YEL003W, strain gim4, active compounds read low 1.01 | S. cerevisiae deletion strains, locus YEL037C, strain rad23, active compounds read low 1.01 | S. cerevisiae deletion strains, locus YEL061C, strain CIN8 (second series), active compounds read low 1.01 | S. cerevisiae deletion strains, locus YER015W, strain faa2, active compounds read low 1.01 | S. cerevisiae deletion strains, locus YER016W, strain bim1, active compounds read low 1.02 | S. cerevisiae deletion strains, locus YER111C, strain swi4, active compounds read low 1.01 | S. cerevisiae deletion strains, locus YER155C, strain BEM2 (second series), active compounds read low 1 | S. cerevisiae deletion strains, locus YFR010W, strain ubp6, active compounds read low 1.01 | S. cerevisiae deletion strains, locus YGL167C, strain pmr1, active compounds read low 1.01 | S. cerevisiae deletion strains, locus YGL173C, strain kem1, active compounds read low 1.02 | S. cerevisiae deletion strains, locus YGL227W, strain vid30, active compounds read low 1.02 | S. cerevisiae deletion strains, locus YGL240W, strain doc1, active compounds read low 1 | S. cerevisiae deletion strains, locus YGL253W, strain hxk2, active compounds read low 1.02 | S. cerevisiae deletion strains, locus YHR013C, strain ard1, active compounds read low 0.97 | S. cerevisiae deletion strains, locus YHR027C, strain rpn1, active compounds read low 1.02 | [2] 1 | S. cerevisiae deletion strains, locus YHR079C, strain IRE1, active compounds read low 0.998 | S. cerevisiae deletion strains, locus YHR142W, strain chs7, active compounds read low 0.991 | S. cerevisiae deletion strains, locus YJL092W, strain hpr5, active compounds read low 1.01 | S. cerevisiae deletion strains, locus YJL095W, strain BCK1 (second series), active compounds read low 1.01 | S. cerevisiae deletion strains, locus YJL095W, strain BCK1, active compounds read low 0.998 | S. cerevisiae deletion strains, locus YJL115W, strain asf1, active compounds read low 1.02 | S. cerevisiae deletion strains, locus YJL129C, strain trk1, active compounds read low 1.02 | S. cerevisiae deletion strains, locus YJL154C, strain vps35, active compounds read low 1.01 | S. cerevisiae deletion strains, locus YJL164C, strain tpk1, active compounds read low 0.992 | S. cerevisiae deletion strains, locus YJL166W, strain qcr8, active compounds read low 1.01 | [3] 1.01 | S. cerevisiae deletion strains, locus YJR066W, strain TOR1, active compounds read low 0.963 | S. cerevisiae deletion strains, locus YKL160W, strain elf1, active compounds read low 0.988 | S. cerevisiae deletion strains, locus YKR026C, strain gcn3, active compounds read low 1.02 | S. cerevisiae deletion strains, locus YKR091W, strain srl3, active compounds read low 1.01 | S. cerevisiae deletion strains, locus YLL001W, strain dnm1, active compounds read low 1.03 | S. cerevisiae deletion strains, locus YLL026W, active compounds read low 1.01 | S. cerevisiae deletion strains, locus YLL041C, strain sdh2, active compounds read low 1.01 | S. cerevisiae deletion strains, locus YLR027C, strain aat2, active compounds read low 1.01 | S. cerevisiae deletion strains, locus YLR113W, strain HOG1, active compounds read low 1.03 | S. cerevisiae deletion strains, locus YLR221C, strain rsa3, active compounds read low 0.996 | S. cerevisiae deletion strains, locus YLR258W, strain gsy2, active compounds read low 1.02 | S. cerevisiae deletion strains, locus YLR262C, strain YPT6 (second series), active compounds read low 0.983 | S. cerevisiae deletion strains, locus YLR320W, strain mms22, active compounds read low 0.986 | S. cerevisiae deletion strains, locus YLR342W, strain FKS1, active compounds read low 1.02 | S. cerevisiae deletion strains, locus YLR357W, strain rsc2, active compounds read low 1.04 | S. cerevisiae deletion strains, locus YLR370C, strain arc18, active compounds read low 1.02 | S. cerevisiae deletion strains, locus YLR384C, strain iki3, active compounds read low 1.01 | S. cerevisiae deletion strains, locus YML120C, strain ndi1, active compounds read low 1 | S. cerevisiae deletion strains, locus YMR058W, strain fet3, active compounds read low 1.02 | S. cerevisiae deletion strains, locus YMR125W, strain sto1, active compounds read low 1.03 | S. cerevisiae deletion strains, locus YMR129W, active compounds read low 1.02 | S. cerevisiae deletion strains, locus YMR205C, strain PFK2, active compounds read low 1.03 | S. cerevisiae deletion strains, locus YMR231W, strain pep5, active compounds read low 1.01 | S. cerevisiae deletion strains, locus YNL071W, strain lat1, active compounds read low 0.994 | S. cerevisiae deletion strains, locus YNL183C, strain NPR1, active compounds read low 0.931 | S. cerevisiae deletion strains, locus YNL209W, strain ssb2, active compounds read low 1.01 | S. cerevisiae deletion strains, locus YNL248C, strain rpa49, active compounds read low 0.98 | S. cerevisiae deletion strains, locus YNL322C, strain KRE1 (second series), active compounds read low 1.02 | S. cerevisiae deletion strains, locus YNR049C, strain mso1, active compounds read low 1.01 | S. cerevisiae deletion strains, locus YOR001W, strain rrp6, active compounds read low 0.976 | S. cerevisiae deletion strains, locus YOR070C, strain gyp1, active compounds read low 1.01 | S. cerevisiae deletion strains, locus YOR080W, strain dia2, active compounds read low 1.02 | S. cerevisiae deletion strains, locus YOR083W, strain WHI5, active compounds read low 0.995 | S. cerevisiae deletion strains, locus YOR106W, strain vam3, active compounds read low 1.01 | S. cerevisiae deletion strains, locus YOR231W, strain MKK1, active compounds read low 1.02 | S. cerevisiae deletion strains, locus YOR265W, strain rbl2, active compounds read low 1.01 | S. cerevisiae deletion strains, locus YOR270C, strain vph1, active compounds read low 0.999 | S. cerevisiae deletion strains, locus YOR290C, strain snf2, active compounds read low 1 | S. cerevisiae deletion strains, locus YPL051W, strain arl3, active compounds read low 0.982 | S. cerevisiae deletion strains, locus YPL078C, strain atp4, active compounds read low 0.997 | S. cerevisiae deletion strains, locus YPL106C, strain sse1, active compounds read low 1.01 | S. cerevisiae deletion strains, locus YPL240C, strain hsp82, active compounds read low 1.02 | S. cerevisiae deletion strains, locus YPL256C, strain CLN2, active compounds read low 1.03

c1ccc2c(c1)-c1cccc3cccc-2c13
active: [4] 0.897 | [5] 0.873 | [1] 0.876 | S. cerevisiae deletion strains, locus YDL134C, strain PPH21, active compounds read low 0.873 | [8] 0.787 | [9] 0.855 | [2] 0.34 | [10] 0.826 | [12] 0.771 | S. cerevisiae deletion strains, locus YKL190W, strain CNB1, active compounds read low 0.767 | [13] 0.363 | [14] 0.923 | [15] 0.318 | [16] 0.313 | [17] 0.757 | [20] 0.428 | [21] 0.906 | [22] 0.694 | [23] 0.932 | [24] 0.721 | [25] 0.666 | [26] 0.648 | [27] 0.483 | [28] 0.863
inactive: [6] 0.929 | [7] 0.911 | [3] 0.939 | [11] 0.929 | [18] 0.949 | [19] 0.916 | S. cerevisiae deletion strains, locus YOL006C, strain TOP1, active compounds read low 0.764

O=S(=O)(O)c1cccc2cccc(Cl)c12
inactive: [4] 1.01 | [5] 1.01 | [6] 0.984 | [7] 0.93 | [8] 0.998 | [9] 1 | [2] 0.985 | [10] 1.06 | [3] 1 | [11] 0.993 | [12] 0.999 | [13] 0.996 | [14] 1.01 | [15] 1.03 | [16] 1.01 | [17] 1.03 | [18] 1.02 | [19] 1.01 | [20] 0.996 | [21] 0.999 | [22] 1.02 | [23] 1 | [24] 1.03 | [25] 1.02 | [26] 1.01 | [27] 0.973 | [28] 0.984

Reference: PubChem BioAssay AID1159580 (chemical genetic matrix, 2015)
